# Experimental data published in PubChem BioAssay (NCATS).
# Results filed as inconclusive are left out. Active and inactive are the calls of the source. Unless noted, calls come from the whole dose curve; as a rule, active = well fitted inhibition curve with a large enough effect; inconclusive = small, poorly fitted or top-dose-only effect; inactive = no such curve, though single readings can be large or run the other way. Non-standard residues stand in square brackets, D forms with d. Residues, ends and D or L forms follow the SMILES beside them. *: point of attachment. Nva = CCC[C@H](N)C(=O)O; Cbz = O=C(OCc1ccccc1)*
# Columns and labels:
# [1] = qHTS profiling of the MIPE4 collection as inhibitors of Plasmodium falciparum (3D7) proliferation (AID 743344; call rule not given here;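 note: scaled between DMSO vehicle wells and 0.29 µM artemisinin as full inhibition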); settings: P. falciparum 3D7 in erythrocytes, SYBR Green DNA fluorescence, 72 h; at 28.5 µM unless noted
# Summary of the method: (§1)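 Parasite DNA was quantified by SYBR Green I fluorescence (ex 485, em 535 nm) after overnight lysis in saponin/Triton buffer at room temperature. Cultures at 0.3% parasitemia and 2.5% hematocrit were first exposed to compound for 72 h at 37 C; signals were normalised to artemisinin (0.29 uM) and vehicle wells.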
# [2] = qHTS profiling of the MIPE4 collection as inhibitors of Plasmodium falciparum (DD2) proliferation (Rep 2) (AID 743346; call rule not given here); settings: P. falciparum Dd2 in erythrocytes, SYBR Green DNA, 72 h; at 28.5 µM unless noted
# Summary of the method: as §1
# [3] = qHTS profiling of the MIPE4 collection as inhibitors of Plasmodium falciparum (HB3) proliferation (AID 743347; call rule not given here;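 note: plate controls were DMSO vehicle wells for no effect and artemisinin wells for full effect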); settings: P. falciparum HB3 in erythrocytes, SYBR Green DNA, 72 h; at 28.5 µM unless noted
# Summary of the method: as §1
# [4] = High-throughput drug toxicity screening in the BPDCN cell line Gen2.2 (AID 1224824; call rule not given here;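 note: cells exposed to compounds for 48 h before reading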); settings: Gen2.2 BPDCN cells; at 45.8 µM (top of the series) unless noted
# Summary of the method: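 CellTiter-Glo luminescence read after 48 h compound exposure at 37 C defines viability; percent activity set with DMSO as 100% and bortezomib (9.2 uM final) as 0%. 500 exponentially growing cells per well, RPMI plus 10% FBS.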
# [5] = High-throughput drug toxicity screening in the BPDCN cell line Cal-1 (AID 1224825; call rule not given here); settings: Cal-1 BPDCN cell viability, qHTS; at 45.8 µM (top of the series) unless noted
# Summary of the method: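 Viability of the BPDCN line Cal-1 is measured as ATP-based luminescence (CellTiter-Glo) following 48 h incubation with compounds. Percent activity uses DMSO-treated wells as 100% and 9.2 uM bortezomib as 0%.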
# [6] = qHTS assay for measurement of the activity of small molecule inhibitors on Zika virus induced Caspase-3 activity in human iPSC derived neural progenitor cells (hNPCs) (AID 1224857); note: % of control where 0% means no effect; nearly all actives have a fitted effect of over 65% in size
# Summary of the method: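 Human iPSC-derived neural progenitor cells pretreated 1 hr with compounds, then infected with Zika virus (2 FFU/cell) for 6 hours at 37 C. Caspase-3/7 measured by Caspase-Glo luminescence; % inhibition calculated from induction scaled to uninfected (0%) and infected (100%) wells.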
# [7] = qHTS assay for measurement of the activity of small molecule inhibitors on Zika virus induced Caspase-3 activity in human astrocytoma cells (AID 1224859);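 note: plate controls were ZIKV-infected untreated cells for no effect and uninfected cells for full effect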
# Summary of the method: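 SNB-19 astrocytoma cells, 250/well, pretreated 1 h with compounds, then Zika virus at 2 FFU/cell for 6 h at 37 C; Caspase-Glo 3/7 luminescence after 30 min; percent inhibition normalised to uninfected and infected controls.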
# [8] = qHTS Screen of the MIPE 4.0 Collection Against Ewings Sarcoma (RDES) (AID 1259252); note: nearly all actives have a fitted effect of over 35% in size; note: potency is the fitted concentration of half-maximal effect
# Summary of the method: (§2)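 Measured: ATP luminescence (CellTiter-Glo) 10 min after reagent addition, following 48 h drug treatment. Relative luciferase units converted to percent activity, with no-cell wells as full and DMSO wells as zero inhibition.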
# [9] = qHTS Screen of the MIPE 4.0 Collection Against Ewings Sarcoma (TC71) (AID 1259253); note: nearly all actives have a fitted effect of over 40% in size; note: potency is the fitted concentration of half-maximal effect
# Summary of the method: as §2
# [10] = qHTS Screen of the MIPE 4.0 Collection Against Ewings Sarcoma (EW8) (AID 1259255); note: nearly all actives have a fitted effect of over 35% in size; note: potency is the fitted concentration of half-maximal effect;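 for viability: 100% = DMSO-treated cells and 0% = medium-only wells without cells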
# Summary of the method: as §2
# [11] = qHTS Screen of the MIPE 4.0 Collection Against Ewings Sarcoma (TC32) (AID 1259256); note: nearly all actives have a fitted effect of over 45% in size; note: potency is the fitted concentration of half-maximal effect
# Summary of the method: as §2
# [12] = qHTS profiling of the MIPE4 collection as inhibitors of Plasmodium falciparum (DD2) proliferation (AID 743345; call rule not given here); settings: P. falciparum Dd2 in erythrocytes, SYBR Green DNA, 72 h; at 28.5 µM unless noted
# Summary of the method: as §1
Structure (SMILES),"parasite growth, % of DMSO control [1]","parasite growth, % of control (lower = inhibition) [2]","growth, % of control [3]","cell viability, % of control (lower = more cytotoxic) [4]",viability (% of control) [5],Potency [6],Potency [7],Potency [8],Potency [9],Potency [10],Potency [11],"parasite growth remaining, % of DMSO control (lower = more inhibition) [12]"
C[C@H](NC(=O)[C@@H](O)c1cc(F)cc(F)c1)C(=O)N[C@@H]1C(=O)N(C)c2ccccc2-c2ccccc21,11%,27.7%,8.44%,165%,103%,inactive,inactive,inactive,20900 nM (active),inactive,inactive,–
C=C1C(=O)O[C@H]2[C@@H]1CCC(C)=CCC[C@@]1(C)O[C@@H]21,39.5%,37.7%,31.2%,2.53%,2.31%,inactive,inactive,20900 nM (active),10500 nM (active),9350 nM (active),9350 nM (active),75.8%
CC(C=CC(=O)NO)=C[C@@H](C)C(=O)c1ccc(N(C)C)cc1,5.14%,9.43%,3.58%,2.63%,2.32%,inactive,inactive,526 nM (active),743 nM (active),187 nM (active),332 nM (active),–
C=Cc1c(C)c2cc3nc(cc4[nH]c(cc5nc(cc1[nH]2)C(C)=C5CCC(=O)O)c(CCC(=O)OC)c4C)[C@@]1(C)C3=CC=C(C(=O)OC)[C@H]1C(=O)OC,3.3%,6.94%,4.7%,5.48%,3.29%,inactive,inactive,41.8 nM (active),83.3 nM (active),118 nM (active),74.3 nM (active),5.89%
CC(=CC(=O)Nc1ccccc1C(=O)O)c1ccc2ccccc2c1,383%,133%,674%,115%,77.7%,inactive,inactive,4180 nM (active),13200 nM (active),10500 nM (active),9350 nM (active),110%
c1ccc(CNc2nc(NCc3ccccc3)c3ccccc3n2)cc1,5.75%,10.1%,8.52%,6.1%,2.67%,inactive,inactive,20900 nM (active),26400 nM (active),20900 nM (active),23500 nM (active),7.99%
NC(=O)Nc1cc(-c2ccc(CN3CCOCC3)cc2)sc1C(N)=O,27.3%,33%,33.4%,26.1%,6.64%,inactive,inactive,4690 nM (active),332 nM (active),93.5 nM (active),187 nM (active),46.5%
O=C(NC1CC1)c1cccc(-c2ccc3c(NC(=O)C4CC4)n[nH]c3c2)c1,35.1%,59.5%,63.3%,224%,17.8%,inactive,inactive,1320 nM (active),1320 nM (active),3720 nM (active),1320 nM (active),96.7%
CC(C)C[C@H](NC(=O)[C@@H](NC(=O)c1cccc(-c2ccccc2)n1)[C@@H](C)O)B(O)O,4.97%,7.67%,–,3.77%,4.67%,inactive,inactive,59 nM (active),74.3 nM (active),37.2 nM (active),66.2 nM (active),–
CCC[C@@H](C=O)NC(=O)[C@H](CC(C)C)NC(=O)[C@H](CC(C)C)NC(=O)OCc1ccccc1 (Cbz-Leu-Leu-[Nva]-aldehyde),4.86%,7.93%,3.3%,10.9%,7.12%,inactive,inactive,1180 nM (active),1320 nM (active),743 nM (active),1050 nM (active),–
Oc1cc2c(cc1O)C1c3ccc(O)c(O)c3OCC1(O)C2 (stereo not given),13%,15.2%,9.94%,167%,105%,inactive,inactive,inactive,inactive,inactive,inactive,–
Cc1cnc(NC(=O)Nc2cc(Br)c(C)cc2OC[C@@H]2CNCCO2)cn1,5.93%,8.58%,2.97%,20.9%,7.84%,inactive,inactive,2350 nM (active),590 nM (active),833 nM (active),590 nM (active),7.73%
COc1ccc(C[C@@H](C)[C@@H](C)Cc2ccc(OC)c(OC)c2)cc1OC,62.3%,60.3%,30.9%,6.99%,8.52%,inactive,inactive,743 nM (active),1180 nM (active),1180 nM (active),inactive,–
CO[C@@H]1[C@@H](O)[C@H](O)[C@@H](n2c3c(Cl)cccc3c3c4c(c5c6cccc(Cl)c6[nH]c5c32)C(=O)NC4=O)O[C@@H]1CO,7.5%,8.26%,8.64%,12.9%,5.01%,inactive,inactive,105 nM (active),93.5 nM (active),105 nM (active),inactive,–
